The text below walks through data of PubChem BioAssay.

SMILES strings stand for the structures. Values joined by “and” are separate entries in the source; they are usually repeats but may differ in a detail not shown here. Identical values can stand only once. Inconclusive results are not listed. A structure can be active in one record and inactive in another. Active and inactive are the calls of the source. Cut-off read from the data, not from the text of the source, unless noted: active = inhibition above about 80%; inactive = the rest. Numbered stars: 1 amine (or outer) side, 2 acyl side, 3 side chain; on linkers, the order of the positions; unused ones are H or OH. Bridge positions count the residues as written; N and C are the ends. Square brackets hold non-standard residues; d marks the D form. Peptide text beside a SMILES is read from it. I, II: the chains in the order shown. Actinocin(9to1) = Cc1c2oc3c(C)ccc(C(=O)[*:1])c3nc-2c(C(=O)[*:2])c(N)c1=O; NMeV = CN[CH](C(=O)O)C(C)C; Sar = CNCC(=O)O

Assay [1] is described as follows: viability loss in pontine glioma line – cell-based, SU-DIPG-XXV, MIPE5.0, CellTiter-Glo, qHTS, dose response (AID 1347065; cut-off not given, nearly all actives have AC50 up to about 26 µM;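 note: cells exposed to compound for 48 hours before ATP readout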). The settings on record: CellTiter-Glo ATP luminescence.
The nature of assay [2]: JHH-DIPG-1 glioma cell viability, MIPE5.0 library, CellTiter-Glo luminescence, qHTS (AID 1347067; cut-off not given, nearly all actives have AC50 up to about 26 µM;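 note: cells exposed to compound for 48 hours before readout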). The settings on record: JHH-DIPG-1 glioma viability, CellTiter-Glo ATP luminescence.
The nature of assay [3]: growth inhibition of DIPG cells – cell-based, MIPE5.0 library, qHTS (AID 1347068; cut-off not given, nearly all actives have IC50 up to about 30 µM;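 for IC50: cells exposed to compound for 48 hours before viability readout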). The settings on record: SU-DIPG-XXV viability.
The target of assay [4] is NAD(+) hydrolase SARM1 (Homo sapiens) (UniProt Q6SZW1). Put plainly: blocking NAD cleavage by SARM1 SAM-TIR – cell lysate, NAD-Glo luminescence (AID 1508614;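 active = compound whose remaining NAD level is above about 45 nM, limit read from the data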;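 note: higher remaining NAD means stronger inhibition of SARM1 NADase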). Conditions: SAM-TIR HEK293T lysate NADase, at 1 µM, stronger effect = higher value.
Assay [5] can be described thus: growth inhibition, single agent or in combination, cell-based, chromothripsis tumors, cisplatin or BGB combos (AID 1671449).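 Note: cells exposed for 96 hours; 0% = vehicle DMSO and 100% = killing by high DMSO.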 Conditions: LFS_MB_P medulloblastoma cells.
Assay [6] can be described thus: growth inhibition, single agent and combos, cell-based, chromothripsis tumors, cisplatin or BGB combos (AID 1671450).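 Note: cells exposed to compound for four days; 0% = vehicle DMSO and 100% = cell killing by high DMSO.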 The settings on record: HDN33 neuroblastoma cells, stronger effect = higher value.
Assay [7] can be described thus: growth inhibition, single agents and combos, ICB984, cell-based, cisplatin or BGB combos, synergistic combos for chromothripsis tumors (AID 1671451; call rule not given here;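 note: cells exposed for 96 hours before readout; 0% = vehicle DMSO and 100% = killing by high DMSO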). Conditions: ICB984 medulloblastoma cells, drug combinations, stronger effect = higher value.
Assay [8] can be described thus: growth inhibition, single agents and combos, LFS_MB_1R, cell-based, cisplatin or BGB combos, synergistic combos for chromothripsis tumors (AID 1671452).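 Note: cells exposed for 96 hours before readout.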 Conditions: LFS_MB_1R medulloblastoma cells, stronger effect = higher value.
Assay [9] in a line: growth inhibition, single agents and combos, HTB85, cell-based, BGB or cisplatin IC20 combos, synergistic combos for chromothripsis tumors (AID 1671453).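 Note: cells exposed for 96 hours before readout; 0% = vehicle DMSO and 100% = high DMSO killing control.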 Conditions: HTB85 osteosarcoma cells, drug combinations, stronger effect = higher value.
Assay [10] can be described thus: growth inhibition, single agents and combos, CRL2098, cell-based, BGB or cisplatin IC20 combos, synergistic combos for chromothripsis tumors (AID 1671454).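 Note: cells exposed for 96 h before readout; 0% = vehicle DMSO and 100% = killing by high DMSO.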 Conditions: CRL2098 osteosarcoma cells, drug combinations, stronger effect = higher value.
The nature of assay [11]: growth inhibition, single agents and combos, HD-MB03, cell-based, BGB or cisplatin IC20 combos, synergistic combos for chromothripsis tumors (AID 1671455; in the data active = inhibition above about 83%;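 note: 0% = vehicle DMSO and 100% = high DMSO as cytotoxic control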). Conditions: HD-MB03 medulloblastoma cells, stronger effect = higher value.
The nature of assay [12]: growth inhibition, single agents and combos, UWB1.289, cell-based, BGB or cisplatin combos, synergistic combos for chromothripsis tumors (AID 1671456).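 Note: cells exposed to compound for four days; 0% = vehicle DMSO and 100% = killing by high DMSO.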 The settings on record: UWB1.289 ovarian carcinoma cells, stronger effect = higher value.
A short description of assay [13]: growth inhibition, single agents and combos, LFS_MB_2R, cell-based, cisplatin combos, synergistic combos for chromothripsis tumors (AID 1671457).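 Note: cells exposed to compound for four days before readout.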 The settings on record: LFS_MB_2R medulloblastoma cells, stronger effect = higher value.
Assay [14] in a line: growth inhibition, MDA-MB-436, cell-based, BGB or cisplatin combos, synergistic combos for chromothripsis tumors (AID 1671458; call rule not given here;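 note: cells exposed for 96 hours; 0% = vehicle DMSO and 100% = killing by high DMSO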). The settings on record: MDA-MB-436 breast carcinoma growth inhibition, drug combinations, stronger effect = higher value.
A short description of assay [15]: UWB1.289_BRCA1 ovarian cancer growth, cell-based, BGB or cisplatin combinations (AID 1671459). Conditions: UWB1.289 BRCA1 ovarian carcinoma, drug combinations, stronger effect = higher value.
Assay [16] in a line: drug combination toxicity in non-malignant astrocytes – cell-based, BGB or cisplatin IC20 combos, cytotoxicity control for chromothriptic childhood tumor combination screen (AID 1671460).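 Note: cells exposed to compounds for 96 hours before viability readout; 0% = vehicle and 100% = killing control.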 Conditions: Human astrocytes, viability inhibition, drug combinations, at 0.5 µM, stronger effect = higher value.
Assay [17] is described as follows: BT084 cell growth, single and combined drugs, ICGC_MB145, cisplatin and BGB IC40 combos (AID 1671461).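 Note: cells exposed to drugs for 96 hours; 0% = vehicle DMSO and 100% = high DMSO full killing control.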 The settings on record: BT084 medulloblastoma cells, drug combinations, stronger effect = higher value.
A short description of assay [18]: RCMB18 cell growth, single agent and combined, cisplatin and BGB IC40 combos (AID 1671462).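 Note: cells exposed to compound for four days.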 The settings on record: RCMB18 medulloblastoma cells, stronger effect = higher value.
Assay [19] is described as follows: CRL1545 cell growth, single agent and combined, cisplatin and BGB IC20 combos (AID 1671464).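 Note: cells exposed to compound for 96 hours before readout; 0% = vehicle DMSO and 100% = high DMSO killing control.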 Conditions: CRL1545 osteosarcoma cells, stronger effect = higher value.
Setting [20] is: measured here: combination with BGB IC40, at 0.05 µM.
Setting [21] is: measured here: with BGB IC20 combination, at 0.5 µM.
Setting [22] is: measured here: with cisplatin IC20 combination, at 0.5 µM.
[23] abbreviates: measured here: combination with cisplatin, at 0.5 µM.
Where [24] appears, read: measured here: combination with cisplatin, at 5 µM.

Chain of NAD(+) hydrolase SARM1 (Homo sapiens) (Q6SZW1 whole entry, looked up): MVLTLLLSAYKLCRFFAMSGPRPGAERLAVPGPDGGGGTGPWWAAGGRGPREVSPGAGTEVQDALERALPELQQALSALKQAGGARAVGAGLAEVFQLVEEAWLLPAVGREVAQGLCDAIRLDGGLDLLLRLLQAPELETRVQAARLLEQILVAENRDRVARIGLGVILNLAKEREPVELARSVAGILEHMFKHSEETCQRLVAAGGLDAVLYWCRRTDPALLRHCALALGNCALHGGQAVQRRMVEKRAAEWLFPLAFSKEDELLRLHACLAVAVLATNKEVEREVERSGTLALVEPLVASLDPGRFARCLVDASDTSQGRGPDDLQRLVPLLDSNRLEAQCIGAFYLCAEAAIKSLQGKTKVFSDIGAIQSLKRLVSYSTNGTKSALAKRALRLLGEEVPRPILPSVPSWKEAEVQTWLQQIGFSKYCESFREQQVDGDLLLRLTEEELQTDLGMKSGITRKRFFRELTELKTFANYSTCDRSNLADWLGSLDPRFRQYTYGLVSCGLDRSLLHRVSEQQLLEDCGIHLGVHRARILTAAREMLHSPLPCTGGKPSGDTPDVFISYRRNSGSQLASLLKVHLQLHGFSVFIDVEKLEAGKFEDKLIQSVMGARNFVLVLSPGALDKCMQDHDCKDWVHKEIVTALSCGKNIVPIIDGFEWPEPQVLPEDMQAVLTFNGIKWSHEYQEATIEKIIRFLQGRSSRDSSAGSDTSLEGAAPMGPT

With `COc1cc(C)c(/C=C/C(C)=C/C=C/C(C)=C/C(=O)O)c(C)c1C`, the AC50 in assay [1] is 11800 nM (active). In addition, the call in [2] and in assay [3] was inactive.
In the case of `CC1c2cccc(O)c2C(O)=C2C(=O)C3(O)C(O)=C(C(N)=O)C(=O)C(N(C)C)C3C(O)C21` (stereo not given), the outcome in assay [2] and in [3] was inactive.
As to `CN1CCC[C@H]1c1cccnc1`, the remaining NAD in assay [4] is 10 nM (inactive).
In the case of `COc1cc(C[C@@H](CO)[C@H](CO)Cc2ccc(O)c(OC)c2)ccc1O`, the result in assay [1], in assay [2] and in [3] was inactive.
Take `CC(C)c1ccc2c(c1)c(SC(C)(C)C)c(CC(C)(C)C(=O)O)n2Cc1ccc(Cl)cc1`: the AC50 in [1] was 18600 nM (active); in [2], 26300 nM (active). The compound was classed as inactive in assay [3].
Take `Nc1ccn([C@@H]2CS[C@H](CO)O2)c(=O)n1`: the compound was called inactive in assay [1], in assay [2] and in [3]. In [4], the remaining NAD was 10 nM (inactive).
Turning to `COC(=O)Nc1nc2ccc(C(=O)c3ccc(F)cc3)cc2[nH]1`, the AC50 in assay [1] is 332 nM (active); in assay [2] it was 417 nM (active).
On to `O=C1c2c(O)cc(O)cc2O[C@H](c2ccc(O)c(O)c2)[C@H]1O`, for which the result in [1], in [2] and in assay [3] was inactive.
On to `CN1[C@@H]2CC[C@H]1CC(OC(=O)C(CO)c1ccccc1)C2` (stereo not given in full), for which, in assay [4], the remaining NAD is 10 nM (inactive).
`C=C1/C(=C\C=C2/CCC[C@]3(C)[C@@H]([C@H](C)CCCC(C)(C)O)CC[C@@H]23)C[C@@H](O)C[C@@H]1O`: the result in assay [1] was inactive. Further, the IC50 in [3] was 23500 nM (active).
In the case of `Cc1c2oc3c(C)ccc(C(=O)NC4C(=O)NC(C(C)C)C(=O)N5CCCC5C(=O)N(C)CC(=O)N(C)C(C(C)C)C(=O)OC4C)c3nc-2c(C(=O)NC2C(=O)NC(C(C)C)C(=O)N3CCCC3C(=O)N(C)CC(=O)N(C)C(C(C)C)C(=O)OC2C)c(N)c1=O` (stereo not given) (I: TVP[Sar][NMeV] / II: TVP[Sar][NMeV]; ester I:1-I:C, II:1-II:C; linker I:N-II:N via Actinocin(9to1); configuration not given here), the AC50 in assay [1] was 18.2 nM (active); in [2], 6.45 nM (active). In assay [3], the IC50 is 72.3 nM (active).
Turning to `O=c1[nH]c(=O)n(C2CC(O)C(CO)O2)cc1F` (stereo not given), the inhibition was -20.6% (inactive) and -34.4% (inactive) in [5] (at 0.5 µM, stronger effect = higher value); -20.3% and -26.1% in assay [5] (measured here: combination with BGB IC20, at 0.005 µM); -43.8% and -18.6% in assay [5] (measured here: combination with BGB IC40, at 0.005 µM); -14.2% and -19.6% in assay [5] (setting [20]); -24.9% and -48.9% in assay [5] (measured here: combination with cisplatin, at 0.5 µM, stronger effect = higher value); -34.2% and -34.5% in [5] (measured here: combination with cisplatin, at 5 µM, stronger effect = higher value). Further, the inhibition is 90.8% and 95.2% in [6] (BGB combo, at 5 µM); 75% (inactive) and 78.5% (inactive) in assay [6] (at 0.5 µM); 63% and 78% in assay [6] (cisplatin combo, at 5 µM); 72.2% and 74.3% in assay [6] (setting [21]); 71.3% and 78.7% in [6] (setting [22]); 78.6% and 88.5% in [6] (single agent, at 5 µM). In addition, the inhibition was -21.6% and 13.5% in assay [7] (BGB IC20 combo, at 0.005 µM); -12.3% and -34.3% in [7] (BGB IC40 combo, at 0.005 µM); -9.05% and -30.1% in assay [7] (BGB IC40 combo, at 0.05 µM); -17.5% (inactive) and -17.1% (inactive) in assay [7] (at 0.5 µM); -9.05% and -34.7% in assay [7] (cisplatin combo, at 0.05 µM); -15.5% and -22.4% in assay [7] (cisplatin combo, at 0.5 µM). The inhibition was -14.7% and -40.3% in assay [7] (cisplatin combo, at 5 µM); -2.45% and 14.3% in assay [7] (measured here: 5 uM single agent, at 5 µM); -19.6% (inactive) and -23.9% (inactive) in [8] (at 0.5 µM); 8.22% and -31% in assay [8] (setting [20]); 23.3% and -25.8% in assay [8] (setting [23]); -7.39% and -26.1% in assay [8] (setting [24]). The inhibition is -24.9% (inactive) and 12.1% (inactive) in assay [9] (at 0.5 µM); -52.4% and -21.4% in assay [9] (measured here: with BGB IC20, at 0.5 µM); 5.67% and -8.07% in assay [9] (measured here: with BGB IC20, at 5 µM); -22.6% and 15.4% in [9] (measured here: with cisplatin IC20, at 0.5 µM); 14% and 12.8% in assay [9] (measured here: with cisplatin IC20, at 5 µM); 12% and 38.7% in assay [9] (single agent, at 5 µM). Besides, the inhibition was -50.2% (inactive) and -54% (inactive) in [10] (at 0.5 µM); -11.9% and -25.4% in [10] (measured here: combination with BGB at IC20, at 0.5 µM); -87.1% and -79.9% in assay [10] (measured here: combination with cisplatin at IC20, at 0.5 µM); 75.2% (inactive) and 82.3% (active) in assay [11] (at 0.5 µM); 72.8% and 77.8% in [11] (measured here: combo with BGB at IC20, at 0.5 µM); 79.4% and 87.9% in assay [11] (measured here: combo with cisplatin at IC20, at 0.5 µM). Besides, the inhibition is 11% (inactive) and 22.1% (inactive) in [12] (at 0.5 µM); -37.3% and -7.93% in assay [12] (measured here: inhibition with BGB combination, at 0.05 µM); -10.2% and -15.2% in assay [12] (measured here: inhibition with cisplatin combination, at 0.05 µM); -6.08% (inactive) and -22.6% (inactive) in [13] (at 0.5 µM); -26% and -30.3% in assay [13] (setting [23]); -20.5% and -22.8% in assay [13] (setting [24]). Besides, the inhibition is 39.9% (inactive) and 54.5% (inactive) in [14] (at 0.5 µM); 12.4% and 36% in assay [14] (measured here: BGB combination, at 0.5 µM); 22.9% and 47.8% in assay [14] (measured here: BGB combination, at 5 µM); 44% and 56.3% in [14] (measured here: cisplatin combination, at 0.5 µM); 73% and 86.7% in [14] (measured here: cisplatin combination, at 5 µM); 17.5% and 50.3% in [15] (BGB combination, concentration series, at 5 µM). For the same compound, the inhibition in assay [15] (at 0.5 µM) is 15.2% (inactive) and 29.3% (inactive); in assay [15] (cisplatin combination, concentration series, at 5 µM) it was 55.7% and 77.6%; in assay [16], 17.4% (inactive) and 30.8% (inactive); in assay [16] (measured here: combo with BGB IC20), 14.4% and 24.7%; in assay [16] (measured here: combo with cisplatin IC20) it was 5.72% and 15.6%; in assay [17] (at 0.5 µM), -20.4% (inactive) and -2.18% (inactive). In addition, the inhibition was -4.33% and -24.2% in assay [17] (cisplatin combination, at 0.5 µM); -24.6% and 6.37% in assay [17] (cisplatin combination, at 5 µM); -0.925% and 1.52% in [17] (measured here: BGB IC40 combination 0.05 uM, at 0.05 µM); -4.53% and -3.71% in assay [17] (single agent, at 5 µM); -3.13% (inactive) and -17.8% (inactive) in [18] (at 0.5 µM); 11.8% and 9.06% in assay [18] (cisplatin combo, at 5 µM). Moreover, the inhibition in assay [18] (measured here: BGB IC40 combination, at 0.05 µM) is -3.94% and -12.9%; in [18] (setting [23]), 1.15% and 0.687%; in assay [18] (single agent, at 5 µM) it was -14.6% and -9.12%; in assay [19] (at 0.5 µM), 30.4% (inactive) and 66.8% (inactive); in assay [19] (setting [21]), 10.3% and 56.4%; in assay [19] (setting [22]), 40.5% and 71.6%. Also, the inhibition in [19] (single agent, at 0.05 µM) is 7.06% and 11.7%; in assay [19] (single agent, at 5 µM) it was 91.4% and 96.1%.
